Laboratory results reported in PubChem BioAssay (NCI).
Compounds without any hit were thinned out: in the full panel of roughly 83,000, 20% have a hit.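 Activity criterion: percent growth below 10, measured after cells in 96-well plates were exposed to a single compound concentration for 48 hours.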 A number with no mark means an inactive call. Active and inactive are the calls of the source.

tested on: HL-60(TB) leukemia; test: NCI-60 one-dose screen, 48 h (100 = growth as untreated, 0 = no growth, -100 = all killed); conditions: 10 µM unless noted

Structure (SMILES)	growth
C=C1C(=O)O[C@H]2[C@H]1CC/C(Cn1cc(Cn3ccc4cc(Cl)ccc43)nn1)=C\CC[C@@]1(C)O[C@@H]21	-37.7% (active)
N=C(N)c1ccc(-c2ccc(-c3cccs3)s2)nc1	-32.1% (active)
CCOC(=O)NC(=S)n1oc(=O)c2ccccc21	104%
O=[N+]([O-])c1ccc(OCCCOc2ccccc2)cc1	95.5%
CNC(=O)c1cc(Oc2cccc3nc(Nc4ccc(Cl)c(F)c4)ccc23)ccn1	95%
O=C(Nc1ccc(F)c(Cl)c1)Nc1ccc(Cl)c(Cl)c1	25%
O=C(/C=C/C12c3ccccc3C(c3ccccc31)C1C(=O)NC(=O)C12)c1ccc(Br)cc1 (centres undefined)	2.14% (active)
COc1ccc(-c2cn(-c3ccc(Cl)cc3)c(=S)[nH]2)cc1OC	56.1%
COc1cc2nccc(Oc3ccc(NC(=O)C4(C(=O)Nc5ccc(F)cc5)CC4)cc3)c2cc1OC	8.85% (active)
CC(=O)Nc1c(Cl)cc(Cl)c2c1Cc1cc([N+](=O)[O-])ccc1-2	89.8%
Clc1nc(Cl)c2ncn(CC3(Cn4cnc5c(Cl)nc(Cl)nc54)COC3)c2n1	-75.5% (active)
CCN(CC)C(=O)CC1=C(C)/C(=C/c2[nH]c(-c3ccc[nH]3)cc2OC)N=C1C	0.518% (active)
CCN(CC)CCn1c2ccc(O)cc2c2sc3cc(O)ccc3c(=O)c21	38%
COc1ccc2c(c1)c(-c1nc(-c3cn(C)c4ncccc34)cs1)cn2CCO	82.4%
Cn1ncc2c(Nc3ccccc3Cl)nc(Cl)nc21	96.1%
COc1ccc(Nc2ncnc3ccc(-c4cncc(NS(C)(=O)=O)c4)cc23)cc1Cl	3.01% (active)
O=[N+]([O-])c1cccc(-c2nc3sccn3c2-c2ccnc(NCCCNS(=O)(=O)c3ccc(Cl)cc3)n2)c1	26.1%
CCNc1cc(S(=O)(=O)O)ccc1C	93.8%
N#CN1CCC[C@H]1C(=O)N1CCc2c(-c3[nH]nc4ncccc34)cccc21	-30.7% (active)
O=C(Nc1ccc(-n2ccc3c(NC(=O)c4ccccc4)ncnc32)cc1)Nc1ccc(Cl)c(C(F)(F)F)c1	15.3%

Structure (SMILES)	growth
CC(C)c1ccc(S(=O)(=O)NC(=O)NC2CCCC2)cc1	90.8%
COc1ccc(/C=C2\CCCC3=C2NC(N)=NC3c2ccc(OC)cc2)cc1 (centres undefined)	67.8%
Oc1ccc(N=Nc2ccccn2)c(O)c1	-37.3% (active)
COc1ccccc1NC1=C(N2CCCCC2)C(=O)c2ccccc2C1=O	72.6%
Cc1nc2ccccc2c(/C=C/c2ccc(F)cc2)c1C(N)=O	81.1%
COc1ccccc1N1CCCSC1=Nc1ccccc1	50.1%
Cc1c(C(=O)OCCO)cc(-c2ccc(Cl)cc2)n1-c1ccc(Cl)cc1Cl	59.7%
Cc1cc2nc(CC(=O)c3cccc([N+](=O)[O-])c3)c(=O)[nH]c2cc1C	93.5%
O=C1Nc2ccccc2/C1=C/c1cccs1	107%
COc1cc(CO)cc2cc3ccccc3nc12	101%
O=Cc1c[nH]c2ccc(-c3csc4ccccc34)cc12	3.68% (active)
COc1cc2ncnc(Nc3ccc(S(=O)(=O)Nc4cc(C)on4)cc3)c2cc1OCCCN1CCN(c2ccc([N+](=O)[O-])cc2)CC1	118%
O=C(N/N=C/c1ccc(Oc2ccccc2)cc1)c1cnn2c1NC(c1ccccc1)C2 (centres undefined)	78.6%
COc1ccc(/C=C/c2cc(N3CCOCC3)c3cc(F)c(F)cc3n2)cc1OC	-8.49% (active)
COc1ccc2c(c1)C(=O)c1c-2c(OCCN(C)C)nc2ccccc12	25.4%
O=C(CCl)Nc1ccc2c(Nc3cc(O)ccc3Cl)ncnc2c1	-53.2% (active)
O/N=C1\c2ccccc2-c2ccc(F)cc21	92.3%
CC(C)N1CCN(c2ccc(OC[C@H]3CO[C@](Cn4cncn4)(c4ccc(Cl)cc4Cl)O3)cc2)CC1	91.3%
COc1ccc2c(c1)C(Br)=C(CCO)C2c1ccccc1 (centres undefined)	1.04% (active)
